# In PubChem BioAssay:
# Results with a measured potency or affinity are listed apart. Records with an inconclusive call do not appear. Active and inactive are the calls of the source.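 The calls were made as follows: active = signal-lowering compounds whose fitted half-maximal concentration is at or below twice the top tested dose in every run; inconclusive = runs disagree, flat 30 to 70% inhibition, or poor curve fit; inactive = the rest.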
# Test: CMV-driven luciferase expression suppression in HEK293 – cell-based, luminescence, dry powder, counter-screen for Pax8 inhibitor project, dose response (AID 743020);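 also: HEK293 cells stably expressing the CMV luciferase reporter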
# Settings: HEK293 CMV-luciferase reporter, SteadyGlo luminescence, 24 h; series mostly up to 35 µM
row,Compound,outcome
1,C[C@H]1CCCCO[C@H](CN(C)C(=O)C2CCCCC2)[C@@H](C)CN([C@@H](C)CO)C(=O)c2cc(NC(=O)Nc3ccc(F)cc3)ccc2O1,inactive
2,COc1ccc(S(=O)(=O)N(C)C[C@H]2OCCCC[C@H](C)Oc3ccc(NS(=O)(=O)c4ccc(F)cc4)cc3C(=O)N([C@@H](C)CO)C[C@@H]2C)cc1,inactive
3,C[C@@H]1CN([C@H](C)CO)C(=O)c2cc(NC(=O)Nc3ccc(C(F)(F)F)cc3)ccc2O[C@@H](C)CCCCO[C@@H]1CN(C)C(=O)c1ccccc1,inactive
4,Cc1nc(SCC(=O)Nc2nc3ccccc3s2)c(C#N)c(C)c1C,inactive
5,CC(=O)Nc1ccc(S(=O)(=O)c2ccnc3cc(Cl)ccc23)cc1,inactive
6,C[C@H](CO)N1C[C@H](C)[C@@H](CN(C)C(=O)C2CCCCC2)OCCCC[C@H](C)Oc2ccc(NS(=O)(=O)c3ccc(Cl)cc3)cc2C1=O,inactive
7,Cc1ccc(S(=O)(=O)N(C)C[C@@H]2Oc3cc(C#Cc4ccncc4)ccc3S(=O)(=O)N([C@H](C)CO)C[C@H]2C)cc1,inactive
8,CN1c2ccc(-c3ccccc3)cc2[C@H]2[C@H](CCN2C(=O)NC2CCCCC2)[C@@H]1CO,inactive
9,COc1ccc(CN(C)C[C@H]2OCCCC[C@@H](C)Oc3ccc(NC(=O)Nc4ccc(F)cc4)cc3C(=O)N([C@@H](C)CO)C[C@@H]2C)cc1,inactive
10,COc1cccc(S(=O)(=O)N2C[C@@H]3N[C@H](C2)C3c2ccc(/C=C/c3ccccc3)cc2)c1 (stereo partly specified),inactive
11,O=C(/C=C/c1ccccc1)Nc1cccc(C(=O)O)c1,inactive
